{"source": "PubChem BioAssay (NCATS)", "note": "Activity calls are given as the source filed them. Calls follow the shape of the dose curve; as a rule, active = well fitted activation curve with a large enough effect; inconclusive = small, poorly fitted or top-dose-only effect; inactive = no such curve, though single readings can be large or run the other way. Potency is read from the fitted curve at half-maximal effect."}
{"target": "Cytochrome P450 3A4 (Homo sapiens) (UniProt P08684)", "sequence (P08684 whole entry, looked up)": "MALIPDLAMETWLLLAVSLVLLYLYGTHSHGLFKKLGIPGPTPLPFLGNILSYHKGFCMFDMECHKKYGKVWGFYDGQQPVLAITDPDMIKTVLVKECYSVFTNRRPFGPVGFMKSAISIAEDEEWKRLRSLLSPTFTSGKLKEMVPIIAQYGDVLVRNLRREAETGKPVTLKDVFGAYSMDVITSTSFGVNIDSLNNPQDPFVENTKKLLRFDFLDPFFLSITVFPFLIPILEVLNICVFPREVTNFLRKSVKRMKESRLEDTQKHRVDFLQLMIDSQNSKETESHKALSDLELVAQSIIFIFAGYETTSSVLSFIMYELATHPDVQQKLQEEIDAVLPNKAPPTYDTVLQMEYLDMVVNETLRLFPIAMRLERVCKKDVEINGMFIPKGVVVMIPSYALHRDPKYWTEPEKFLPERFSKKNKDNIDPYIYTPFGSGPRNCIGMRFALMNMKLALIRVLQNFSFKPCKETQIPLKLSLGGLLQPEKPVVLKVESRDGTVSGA", "test": "qHTS Assay for Activators of Cytochrome P450 3A4 (AID 885); also: nearly all actives have a fitted effect of over 65% in size", "settings": "recombinant CYP3A4, Luciferin-PPXE luminescence, 60 min; series mostly up to 57.1 µM; activity change, positive = activation: at the top concentration", "experimental": "NIH Molecular Libraries Screening Centers Network [MLSCN]\nNIH Chemical Genomics Center [NCGC]\nThe P450 gene superfamily is involved in the metabolism and clearance of xenobiotics. This assay used human CYP3A4 to measure the dealkylation of luciferin-6' phenylpiperazinylyl (Luciferin-PPXE; […]) to luciferin. The luciferin is then measured by luminescence after the addition of a luciferase detection reagent. Luciferin-PPXE concentration in the assay was equal to its KM for CYP3A4. Inhibitors and some substrates limit the production of luciferin, and decrease measured luminescence; activators increase the production of luciferin and luminescence.\nNCGC Assay Protocol Summary:\nTwo uL of enzyme and substrate mix (final concentrations: 20nM CYP3A4, 25uM Luciferin-PPXE, 200mM KPO4) were dispensed into a white, solid bottom 1536-well microtiter plate. 23nL of compound was transferred by a pin tool. The plate was incubated at RT for 10 min. Two uL of an NADPH regeneration solution (Promega supplied reagent) was dispensed and the reaction was allowed to continue for 60 min at RT. Then the reaction was stopped by reconstituted luciferin detection buffer. After another 20 min of incubation the plate was read on the ViewLux (Perkin Elmer) at 60 sec exposure and 2x2 binning. This protocol was carried out with Promega-Glo reagents and further information can be found at http://www.promega.com/tbs/tb325/tb325.pdf. Data were normalized to the to AC100 inhibition (57 uM ketoconazole).\nKeywords: P450, CYP2D6, Luciferase, MLSMR, MLSCN, NIH Roadmap, qHTS, NCGC"}
{"smiles": "COc1cc2ccc(=O)oc2c2ccoc12", "activity change, positive = activation": "-49% (inactive)"}
{"smiles": "C[C@@]12CC[C@@H]3c4ccc(O)cc4C[C@H](CCCCCCCCCS(=O)CCCC(F)(F)C(F)(F)F)[C@H]3[C@@H]1CC[C@@H]2O", "note": "(stereo not given in full)", "activity change, positive = activation": "-47.3% (inactive)"}
{"smiles": "CC(=O)Oc1c2c(c(CC=C(C)C)c3c1C(=O)C1=CC4CC5C(C)(C)OC(C/C=C(\\C)C(=O)O)(C4=O)[C@]15O3)OC(C)(CCC=C(C)C)C=C2", "note": "(stereo not given in full)", "activity change, positive = activation": "-94.7% (inactive)"}
{"smiles": "C[C@@]12C=CC(=O)C=C1CC[C@@H]1C2=CC[C@]2(C)[C@@H]1CC[C@H]2C(=O)CN1CCN(c2cc(N3CCCC3)nc(N3CCCC3)n2)CC1", "activity change, positive = activation": "-71.9% (inactive)"}
{"smiles": "CC1=CC(=O)c2c(O)cccc2C1=O", "activity change, positive = activation": "-49.2% (inactive)"}
{"smiles": "C=CCN1C[C@@H](C)N([C@H](c2ccc(C(=O)N(CC)CC)cc2)c2cccc(OC)c2)C[C@H]1C", "activity change, positive = activation": "-55.8% (inactive)"}
{"smiles": "COC(=O)[C@@H]1C[C@H]2CC[C@H](O)C[C@H]2N1CC1CC1", "activity change, positive = activation": "-51.6% (inactive)"}
{"smiles": "COC1C=CC23c4cc5c(cc4CN(CC2O)C3C1)OCO5", "note": "(stereo not given)", "activity change, positive = activation": "-54.5% (inactive)"}
{"smiles": "COc1cc(C(=O)OC2CC[C@]3(C)C4CCC5[C@]6(O)CC(O)[C@]7(O)C(CN8CC(C)CCC8[C@]7(C)O)[C@]6(O)C[C@@]53O[C@]24O)cc(OC)c1OC", "note": "(stereo not given in full)", "activity change, positive = activation": "-40.8% (inactive)"}
{"smiles": "COC(=O)[C@]1(C)CC[C@@]2(C)CC[C@@]3(C)C4=CC=C5C(=CC(=O)C(O)=C5C)[C@@]4(C)CC[C@@]3(C)C2C1", "note": "(stereo not given in full)", "activity change, positive = activation": "-47.9% (inactive)"}
{"smiles": "C=C(CO)C1Cc2c(ccc3c2OC2COc4cc(OC)c(OC)cc4C2C3=O)O1", "note": "(stereo not given)", "activity change, positive = activation": "-72.9% (inactive)"}
{"smiles": "C[C@H](N)c1cccc(Cl)c1Cl", "activity change, positive = activation": "-61.1% (inactive)"}
{"smiles": "CC1(C)C(=O)C=C[C@]2(C)C1CC(=O)[C@]1(C)C2CC[C@@]2(C)C(c3ccoc3)OC(=O)C3O[C@@]321", "note": "(stereo not given in full)", "activity change, positive = activation": "-101% (inactive)"}
{"smiles": "C[C@@]12CC[C@@H]3[C@H](CCC4=CC(=O)CC[C@]43C)[C@@H]1CC[C@@H]2C(=O)Cn1cnc2c(=S)nc[nH]c21", "Potency": "3.16 µM (active)"}
{"smiles": "CC(=O)OCC(=O)[C@@]1(O)CCC2C3CC[C@H]4CC(O)CC[C@@]4(C)C3C(=O)C[C@]21C", "note": "(stereo not given in full)", "activity change, positive = activation": "-62.3% (inactive)"}
{"smiles": "CN(C)C1C(=O)C(C(N)=O)=C(O)[C@@]2(O)C(=O)C3=C(O)c4c(O)cccc4[C@@](C)(O)C3C[C@@H]12", "note": "(stereo not given in full)", "activity change, positive = activation": "-72.5% (inactive)"}
{"smiles": "CC(=O)OC1CCC2C3CCc4cc(O)ccc4C3CCC12C", "note": "(stereo not given)", "activity change, positive = activation": "-63.8% (inactive)"}
{"smiles": "CC(C)CC(C)Nc1ccc(Nc2ccccc2)cc1", "note": "(stereo not given)", "activity change, positive = activation": "-58.5% (inactive)"}
{"smiles": "CC(C)c1cccc(O)c(=O)c1", "activity change, positive = activation": "-42.8% (inactive)"}
{"smiles": "COc1c2c(c(CC=C(C)C)c3oc(=O)c(-c4ccc(O)cc4)c(O)c13)OC(C)(C)C=C2", "activity change, positive = activation": "-45.9% (inactive)"}
{"smiles": "COc1cc2c(cc1OC)-c1c(OC)c(OC)c(CO)c3c1C(C2)N(C)CC3", "note": "(stereo not given)", "activity change, positive = activation": "-71.4% (inactive)"}
{"smiles": "COc1c(-c2ccccc2)oc2c(ccc3occc32)c1=O", "activity change, positive = activation": "-96.4% (inactive)"}
{"smiles": "C[C@H]1CCCC=CC2C[C@H](O)C[C@@H]2[C@H](O)/C=C\\C(=O)O1", "note": "(stereo not given in full)", "activity change, positive = activation": "-36.1% (inactive)"}
{"smiles": "Nc1ccccc1C(=O)OCCc1ccccc1", "activity change, positive = activation": "-42.1% (inactive)"}
{"smiles": "CC(=O)OC1C[C@]2(C)C(C(C)=O)CCC2C2CCC3=CC(=O)CC[C@@]3(C)C12", "note": "(stereo not given in full)", "activity change, positive = activation": "-82.2% (inactive)"}
{"smiles": "COc1cc2c(cc1OC)C1C(=O)c3c(cc4c(c3O)C=CC(C)(C)O4)OC1CO2", "note": "(stereo not given)", "activity change, positive = activation": "-61.2% (inactive)"}
{"smiles": "COC(=O)/C(C)=C\\CC12OC(C)(C)C3CC(C=C4C(=O)c5c(OC)c6c(c(CC=C(C)C)c5OC431)OC(C)(CCC=C(C)C)C=C6)C2=O", "note": "(stereo not given)", "activity change, positive = activation": "-69.3% (inactive)"}
{"smiles": "Cc1ncc(CN2CC=C(c3ccccc3)CC2)c(N)n1", "activity change, positive = activation": "-46% (inactive)"}
{"smiles": "CC1(C)CC(N=C=O)CC(C)(CN=C=O)C1", "note": "(stereo not given)", "activity change, positive = activation": "-82.8% (inactive)"}
{"smiles": "N#CC(Cl)Cl", "activity change, positive = activation": "-40.5% (inactive)"}
{"smiles": "CC(=O)c1c(O)c(C)c(O)c2c1OC1=CC(=O)C(C(C)=O)C(=O)C12C", "note": "(stereo not given)", "activity change, positive = activation": "-35.3% (inactive)"}
{"smiles": "CCCN1[C@@H]2C[C@@H](O)CC[C@@H]2C[C@H]1C(=O)OC", "activity change, positive = activation": "-45.5% (inactive)"}
{"smiles": "CC(=O)[C@]1(O)CC[C@@H]2[C@H]3C[C@@H](C)C4=CC(=O)CC[C@@]4(C)[C@H]3[C@@H](O)C[C@]21C", "activity change, positive = activation": "-33% [at 11.4 µM] (inactive)"}
{"smiles": "CN1Cc2c(ccc3c2OCO3)C2C(O)Cc3cc4c(cc3C21)OCO4", "note": "(stereo not given)", "Potency": "inactive"}
{"smiles": "O=P(N[C@@H](c1ccccc1)[C@@H]1C[C@H]1CO)(c1ccccc1)c1ccccc1", "activity change, positive = activation": "-53.3% (inactive)"}
{"smiles": "Nc1ccc(Cl)cc1Cl", "activity change, positive = activation": "-32.9% (inactive)"}
{"smiles": "Clc1ccc(C(c2ccc(Cl)cc2)n2cc[n+](C[C@@H](OCc3ccc(Cl)cc3Cl)c3ccc(Cl)cc3Cl)c2)cc1", "activity change, positive = activation": "-63.8% (inactive)"}
{"smiles": "COC(=O)[C@@H]1C[C@@]2(O)[C@H](O)[C@H](O)[C@H](O)C[C@H]2N1Cc1cccnc1", "activity change, positive = activation": "-31.1% (inactive)"}
{"smiles": "C=C(CC1(CNP(=O)(c2ccccc2)c2ccccc2)CC1)c1ccccc1", "activity change, positive = activation": "-84.4% (inactive)"}
{"smiles": "Cc1ccc([N+](=O)[O-])cc1N", "activity change, positive = activation": "-31.5% (inactive)"}
